From ChEMBL document CHEMBL1961873, “Compounds: GSK PKIS; Assays: Nanosyn kinase panel” (2012) come the findings set out here.

Molecules are shown by their SMILES.

The target in test [1] is Rho-associated protein kinase 1 (Homo sapiens) (UniProt Q13464). Particulars: at 1 µM.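 Further: reported values are mean percent inhibition of ROCK1.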
Test [2] has as its target Rho-associated protein kinase 2 (Homo sapiens) (UniProt O75116). Particulars: at 0.1 µM.
Test [3] shares this target. Particulars: at 1 µM.
The target in test [4] is Ribosomal protein S6 kinase alpha-1 (Homo sapiens) (UniProt Q15418). As to conditions: at 0.1 µM.
Ribosomal protein S6 kinase alpha-1 (Homo sapiens), sequence (Q15418 whole entry): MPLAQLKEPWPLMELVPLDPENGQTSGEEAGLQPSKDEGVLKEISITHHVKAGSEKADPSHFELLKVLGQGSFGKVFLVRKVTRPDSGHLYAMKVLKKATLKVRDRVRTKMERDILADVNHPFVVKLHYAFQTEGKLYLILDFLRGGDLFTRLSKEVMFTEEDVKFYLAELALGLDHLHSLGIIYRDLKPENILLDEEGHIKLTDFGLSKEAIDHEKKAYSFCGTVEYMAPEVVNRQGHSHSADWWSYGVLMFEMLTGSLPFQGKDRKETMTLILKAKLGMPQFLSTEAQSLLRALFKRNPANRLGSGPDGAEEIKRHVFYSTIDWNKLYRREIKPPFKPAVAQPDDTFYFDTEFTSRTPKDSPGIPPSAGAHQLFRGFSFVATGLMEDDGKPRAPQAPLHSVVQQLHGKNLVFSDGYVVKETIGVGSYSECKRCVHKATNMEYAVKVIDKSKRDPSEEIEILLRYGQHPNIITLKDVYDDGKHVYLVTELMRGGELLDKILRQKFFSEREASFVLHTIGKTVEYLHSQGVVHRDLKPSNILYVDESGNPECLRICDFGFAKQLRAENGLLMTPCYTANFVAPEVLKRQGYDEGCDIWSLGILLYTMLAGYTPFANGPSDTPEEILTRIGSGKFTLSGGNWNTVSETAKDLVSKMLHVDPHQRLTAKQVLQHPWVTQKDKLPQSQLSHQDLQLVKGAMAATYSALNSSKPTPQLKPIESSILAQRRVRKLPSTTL
Test [5] shares this target. As to conditions: at 1 µM.
Test [6] deals with Ribosomal protein S6 kinase alpha-3 (Homo sapiens) (UniProt P51812). Particulars: at 0.1 µM.
Ribosomal protein S6 kinase alpha-3 (Homo sapiens), sequence (P51812 whole entry): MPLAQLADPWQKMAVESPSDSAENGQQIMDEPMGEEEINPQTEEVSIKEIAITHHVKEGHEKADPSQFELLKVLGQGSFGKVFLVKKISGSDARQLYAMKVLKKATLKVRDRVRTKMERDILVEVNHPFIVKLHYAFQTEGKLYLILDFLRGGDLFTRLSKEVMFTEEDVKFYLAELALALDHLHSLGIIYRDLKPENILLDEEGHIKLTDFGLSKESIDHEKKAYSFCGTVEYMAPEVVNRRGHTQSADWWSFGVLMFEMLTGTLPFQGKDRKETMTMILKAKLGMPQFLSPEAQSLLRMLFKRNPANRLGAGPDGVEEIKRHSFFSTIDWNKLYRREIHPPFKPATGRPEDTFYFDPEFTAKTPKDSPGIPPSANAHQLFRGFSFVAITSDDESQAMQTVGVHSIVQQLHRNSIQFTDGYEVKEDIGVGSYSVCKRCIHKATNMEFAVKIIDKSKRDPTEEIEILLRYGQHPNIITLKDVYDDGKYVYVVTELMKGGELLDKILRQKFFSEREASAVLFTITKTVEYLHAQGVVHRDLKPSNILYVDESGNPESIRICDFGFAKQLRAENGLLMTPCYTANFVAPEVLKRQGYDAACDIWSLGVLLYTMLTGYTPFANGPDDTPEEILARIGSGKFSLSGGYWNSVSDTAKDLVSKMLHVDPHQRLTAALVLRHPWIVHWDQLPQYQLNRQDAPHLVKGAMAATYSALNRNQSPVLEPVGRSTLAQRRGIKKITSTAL
Test [7] has the same target. As to conditions: at 1 µM.
The target in test [8] is Ribosomal protein S6 kinase alpha-2 (Homo sapiens) (UniProt Q15349). As to conditions: at 0.1 µM.
The target is the same in test [9]. As to conditions: at 1 µM.
For test [10], the target named is Ribosomal protein S6 kinase alpha-6 (Homo sapiens) (UniProt Q9UK32). As to conditions: at 0.1 µM.
Ribosomal protein S6 kinase alpha-6 (Homo sapiens), sequence (Q9UK32 whole entry): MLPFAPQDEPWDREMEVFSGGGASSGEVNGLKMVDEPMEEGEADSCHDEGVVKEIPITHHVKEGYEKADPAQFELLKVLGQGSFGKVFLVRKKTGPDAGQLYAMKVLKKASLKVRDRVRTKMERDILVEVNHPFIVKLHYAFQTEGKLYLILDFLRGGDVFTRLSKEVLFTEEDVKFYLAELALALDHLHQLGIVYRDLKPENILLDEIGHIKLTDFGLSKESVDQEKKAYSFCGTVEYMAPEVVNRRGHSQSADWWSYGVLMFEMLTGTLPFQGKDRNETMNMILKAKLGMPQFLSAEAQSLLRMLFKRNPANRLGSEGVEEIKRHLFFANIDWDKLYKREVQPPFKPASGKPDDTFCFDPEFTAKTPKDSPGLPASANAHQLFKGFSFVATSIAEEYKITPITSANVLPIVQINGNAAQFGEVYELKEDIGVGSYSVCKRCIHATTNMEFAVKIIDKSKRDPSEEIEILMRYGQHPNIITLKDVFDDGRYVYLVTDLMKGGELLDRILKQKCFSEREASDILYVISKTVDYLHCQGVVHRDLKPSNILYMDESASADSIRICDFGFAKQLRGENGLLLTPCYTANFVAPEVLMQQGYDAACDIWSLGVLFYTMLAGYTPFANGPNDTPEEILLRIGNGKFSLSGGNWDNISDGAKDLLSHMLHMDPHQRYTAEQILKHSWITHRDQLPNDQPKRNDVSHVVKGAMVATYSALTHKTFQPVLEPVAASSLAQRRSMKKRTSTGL
Test [11] shares this target. As to conditions: at 1 µM.
The target in test [12] is T1, Serine/threonine-protein kinase Sgk1 (Homo sapiens) (UniProt O00141).
T1 sequence (whole entry): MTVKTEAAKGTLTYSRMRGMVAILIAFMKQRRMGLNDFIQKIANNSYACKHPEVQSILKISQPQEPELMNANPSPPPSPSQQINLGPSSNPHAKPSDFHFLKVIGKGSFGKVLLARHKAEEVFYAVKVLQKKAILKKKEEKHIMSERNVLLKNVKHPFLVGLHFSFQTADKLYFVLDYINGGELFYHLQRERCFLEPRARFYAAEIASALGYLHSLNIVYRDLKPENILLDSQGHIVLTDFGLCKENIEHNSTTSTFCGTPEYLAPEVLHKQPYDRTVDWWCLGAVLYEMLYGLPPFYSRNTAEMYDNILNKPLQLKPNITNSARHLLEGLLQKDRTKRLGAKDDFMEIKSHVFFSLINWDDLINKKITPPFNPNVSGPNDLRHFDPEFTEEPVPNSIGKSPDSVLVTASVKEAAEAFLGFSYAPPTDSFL
Particulars: at 0.1 µM.

For test [13], the target named is T1, Serine/threonine-protein kinase Sgk1 (Homo sapiens). Particulars: at 1 µM.
Test [14] deals with T2, Serine/threonine-protein kinase Sgk2 (Homo sapiens) (UniProt Q9HBY8).
T2 sequence (whole entry): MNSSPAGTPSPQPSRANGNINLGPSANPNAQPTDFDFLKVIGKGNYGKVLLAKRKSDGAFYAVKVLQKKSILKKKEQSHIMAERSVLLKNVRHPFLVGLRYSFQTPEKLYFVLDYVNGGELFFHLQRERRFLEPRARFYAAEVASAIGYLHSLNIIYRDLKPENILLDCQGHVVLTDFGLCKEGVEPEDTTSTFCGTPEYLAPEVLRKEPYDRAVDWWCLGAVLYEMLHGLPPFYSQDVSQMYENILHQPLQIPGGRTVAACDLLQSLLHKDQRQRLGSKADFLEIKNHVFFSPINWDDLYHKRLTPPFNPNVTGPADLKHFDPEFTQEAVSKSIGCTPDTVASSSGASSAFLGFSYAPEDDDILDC
As to conditions: at 0.1 µM.

For test [15], the target named is T2, Serine/threonine-protein kinase Sgk2 (Homo sapiens). Particulars: at 1 µM.
The target of test [16] is T3, Serine/threonine-protein kinase Sgk3 (Homo sapiens) (UniProt Q96BR1).
T3 sequence (whole entry): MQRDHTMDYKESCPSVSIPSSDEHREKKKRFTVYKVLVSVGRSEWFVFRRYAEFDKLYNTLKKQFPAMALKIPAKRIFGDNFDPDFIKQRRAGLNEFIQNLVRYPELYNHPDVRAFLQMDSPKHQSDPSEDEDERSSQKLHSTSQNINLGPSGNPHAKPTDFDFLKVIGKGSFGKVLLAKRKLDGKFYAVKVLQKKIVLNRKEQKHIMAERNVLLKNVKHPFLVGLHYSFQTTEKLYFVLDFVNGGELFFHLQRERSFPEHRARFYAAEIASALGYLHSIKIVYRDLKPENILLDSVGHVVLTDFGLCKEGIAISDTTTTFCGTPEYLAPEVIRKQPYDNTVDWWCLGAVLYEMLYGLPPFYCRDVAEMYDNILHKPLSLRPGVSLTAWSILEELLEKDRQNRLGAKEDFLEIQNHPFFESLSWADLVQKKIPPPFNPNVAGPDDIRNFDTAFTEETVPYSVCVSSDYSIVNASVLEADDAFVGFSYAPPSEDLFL
Particulars: at 0.1 µM.

The target of test [17] is T3, Serine/threonine-protein kinase Sgk3 (Homo sapiens). Particulars: at 1 µM.
Test [18] addresses 5'-AMP-activated protein kinase catalytic subunit alpha-1 (Homo sapiens) (UniProt Q13131). Particulars: at 0.1 µM.
The target is the same in test [19]. As to conditions: at 1 µM.
Test [20] concerns the target 5'-AMP-activated protein kinase catalytic subunit alpha-2 (Homo sapiens) (UniProt P54646). As to conditions: at 0.1 µM.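 Further: mean inhibition measured on the AMPK complex of alpha2, beta1 and gamma1 subunits.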

5'-AMP-activated protein kinase catalytic subunit alpha-1 (Homo sapiens), sequence (Q13131 whole entry, looked up): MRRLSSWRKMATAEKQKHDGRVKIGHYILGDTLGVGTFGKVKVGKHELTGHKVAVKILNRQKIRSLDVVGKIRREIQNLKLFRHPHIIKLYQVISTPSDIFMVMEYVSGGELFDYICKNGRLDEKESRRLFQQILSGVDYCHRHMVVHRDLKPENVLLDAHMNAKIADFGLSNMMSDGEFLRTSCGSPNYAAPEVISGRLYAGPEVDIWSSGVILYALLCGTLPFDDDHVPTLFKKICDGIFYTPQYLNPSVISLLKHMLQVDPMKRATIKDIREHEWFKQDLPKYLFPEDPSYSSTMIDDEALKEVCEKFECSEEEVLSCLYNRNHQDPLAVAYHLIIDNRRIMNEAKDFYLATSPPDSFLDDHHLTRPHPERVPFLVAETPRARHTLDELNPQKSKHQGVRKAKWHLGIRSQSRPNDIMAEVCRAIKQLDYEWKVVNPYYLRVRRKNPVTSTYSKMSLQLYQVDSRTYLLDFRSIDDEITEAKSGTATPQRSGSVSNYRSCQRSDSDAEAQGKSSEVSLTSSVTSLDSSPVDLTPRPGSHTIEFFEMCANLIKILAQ
Rho-associated protein kinase 1 (Homo sapiens), sequence (Q13464 2-1354 limits assumed): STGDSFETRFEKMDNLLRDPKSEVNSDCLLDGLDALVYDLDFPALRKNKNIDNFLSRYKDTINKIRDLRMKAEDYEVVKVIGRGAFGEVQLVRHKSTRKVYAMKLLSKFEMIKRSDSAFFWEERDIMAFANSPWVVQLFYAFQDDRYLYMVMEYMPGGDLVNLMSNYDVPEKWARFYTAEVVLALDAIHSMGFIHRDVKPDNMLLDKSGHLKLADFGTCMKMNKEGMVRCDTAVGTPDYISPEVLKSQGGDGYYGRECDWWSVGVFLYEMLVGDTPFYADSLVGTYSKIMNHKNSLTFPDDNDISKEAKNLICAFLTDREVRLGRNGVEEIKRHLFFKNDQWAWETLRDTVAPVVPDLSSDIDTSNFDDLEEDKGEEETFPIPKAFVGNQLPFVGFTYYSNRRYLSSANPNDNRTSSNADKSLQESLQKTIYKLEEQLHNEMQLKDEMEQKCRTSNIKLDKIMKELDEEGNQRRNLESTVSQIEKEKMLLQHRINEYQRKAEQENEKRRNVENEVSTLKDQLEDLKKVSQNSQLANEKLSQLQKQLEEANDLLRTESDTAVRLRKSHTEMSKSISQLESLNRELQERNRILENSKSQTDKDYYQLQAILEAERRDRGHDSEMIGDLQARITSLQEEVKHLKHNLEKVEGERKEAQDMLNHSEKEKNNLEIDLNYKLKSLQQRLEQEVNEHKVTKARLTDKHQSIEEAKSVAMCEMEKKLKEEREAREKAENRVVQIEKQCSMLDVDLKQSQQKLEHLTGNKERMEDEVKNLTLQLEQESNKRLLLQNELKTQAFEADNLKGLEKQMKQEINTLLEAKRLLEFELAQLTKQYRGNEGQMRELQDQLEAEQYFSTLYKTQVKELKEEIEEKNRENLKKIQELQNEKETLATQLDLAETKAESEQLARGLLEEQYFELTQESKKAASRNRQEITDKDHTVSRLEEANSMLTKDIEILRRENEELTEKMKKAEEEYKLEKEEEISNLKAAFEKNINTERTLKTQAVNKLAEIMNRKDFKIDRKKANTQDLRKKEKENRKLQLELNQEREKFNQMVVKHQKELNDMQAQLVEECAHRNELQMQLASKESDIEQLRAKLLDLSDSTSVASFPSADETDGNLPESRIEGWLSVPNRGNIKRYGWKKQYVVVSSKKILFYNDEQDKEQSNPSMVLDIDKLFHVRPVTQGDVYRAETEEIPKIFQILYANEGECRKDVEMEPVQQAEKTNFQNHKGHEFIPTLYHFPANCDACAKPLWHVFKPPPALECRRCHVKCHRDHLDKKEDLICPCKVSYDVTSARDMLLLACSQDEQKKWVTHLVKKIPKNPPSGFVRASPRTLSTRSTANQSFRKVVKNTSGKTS
5'-AMP-activated protein kinase catalytic subunit alpha-2 (Homo sapiens), sequence (P54646 whole entry, looked up): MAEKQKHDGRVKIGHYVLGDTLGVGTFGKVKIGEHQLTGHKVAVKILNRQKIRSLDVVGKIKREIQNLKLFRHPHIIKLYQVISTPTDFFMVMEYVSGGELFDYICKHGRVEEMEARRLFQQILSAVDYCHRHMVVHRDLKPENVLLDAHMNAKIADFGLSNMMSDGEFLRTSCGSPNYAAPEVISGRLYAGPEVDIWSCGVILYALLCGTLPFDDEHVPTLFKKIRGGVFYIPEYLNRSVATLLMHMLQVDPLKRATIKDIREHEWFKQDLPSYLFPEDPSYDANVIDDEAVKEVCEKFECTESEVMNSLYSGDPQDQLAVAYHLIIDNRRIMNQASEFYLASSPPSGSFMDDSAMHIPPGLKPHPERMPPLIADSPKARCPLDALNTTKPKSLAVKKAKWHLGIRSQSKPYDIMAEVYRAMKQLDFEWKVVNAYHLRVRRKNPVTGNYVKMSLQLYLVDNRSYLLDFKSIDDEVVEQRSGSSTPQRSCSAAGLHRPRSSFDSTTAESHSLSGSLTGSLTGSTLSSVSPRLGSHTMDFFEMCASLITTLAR

For `Fc1ccc(-c2nc3n(c2-c2ccncc2)CCS3)cc1`, the inhibition (as a rule, the relative decrease from the control value, in per cent) is 4.54% in [1]; 2.98% in test [2]; 5.06% in [3]; 3.03% in [4]; 2.88% in [5]; 1.5% in [6]. Also, the inhibition in test [7] came to 1.71%; in test [8], 3.31%; in [9], 4.36%; in test [10] it was 2.72%; in test [11], 3.9%; in test [12], 3.17%. Also, the inhibition in [13] worked out at 4.66%; in test [14], 2.05%; in test [15], 4.96%; in test [16] it was 1.96%; in test [17] it was 2.6%; in test [18] it was 2.91%. For the same compound, the inhibition in test [19] was determined as 2.64%; in [20], 4.5%.

With `COc1cccc(/C=N/Nc2ncnc3c2cnn3-c2cccc(OC)c2)c1`, the inhibition in [1] was determined as 3.6%; in [2] it was 2.65%; in test [3] it was 3.61%; in test [4], 1.05%; in test [5], 0.75%; in [6], 0.86%. Besides, the inhibition turned out to be 1.4% in test [7]; 1.64% in [8]; 2.21% in test [9]; 0.2% in [10]; 1.54% in test [11]; 1.88% in test [12]. In addition, the inhibition in test [13] came out at 1.38%; in [14] it was 1.32%; in [15] it was 2.15%; in [16], 2.71%; in test [17], 2.43%; in [18], 1.52%. The inhibition is 2.74% in test [19] and 5.39% in [20].

On to `COc1cc(N2CCN(C(C)C)CC2)ccc1Nc1nc(Nc2ccc(F)cc2C(=O)NC[C@@H](O)CO)c2cc[nH]c2n1`, for which the inhibition in test [1] worked out at 2.04%; in test [2] it was 4.24%; in [3], 8.05%; in test [4], 3.27%; in test [5], 12.1%; in test [6], 2.71%. The inhibition in [7] was found to be 7.3%; in test [8] it was 3.45%; in test [9] it was 5.13%; in test [10] it was 2.51%; in test [11], 8.27%; in [12], 4.42%. In addition, the inhibition was determined as 7.18% in test [13]; 2.67% in [14]; 4.33% in [15]; 2.59% in [16]; 6.24% in [17]; 4.23% in test [18]. The inhibition in [19] stood at 5.78%; in test [20] it was 2.37%.

For `CCc1ccc(Oc2nccc(-c3c(-c4ccc(F)cc4)ncn3C3CCNCC3)n2)cc1`, the inhibition was determined as 3.4% in [1]; 2.09% in test [2]; 3.7% in [3]; 2.14% in test [4]; 3.42% in test [5]; 3.03% in test [6]. Moreover, the inhibition in test [7] was 4.07%; in [8], 3.08%; in [9], 3.54%; in test [10], 3.18%; in test [11], 3.1%; in test [12] it was -1.02%. Also, the inhibition in test [13] was 1.21%; in [14], -0.69%; in [15], 1.93%; in test [16], -0.71%; in test [17], 1.87%; in test [18], 5.5%. Also, the inhibition in test [19] was found to be 8.69%; in test [20], 5.08%.

On to `CNC(=O)c1cncc(/C=C/c2c(C)cccc2C)c1`, for which the inhibition in test [1] was 0.33%; in test [2], 1.01%; in [3], 1.34%; in test [4], 1.16%; in test [5] it was 0.45%; in [6] it was 0.6%. The inhibition was -0.28% in [7]; 1.22% in test [8]; 0.63% in [9]; 0.47% in test [10]; 0.69% in [11]; 0.67% in test [12]. The inhibition in test [13] was 2.02%; in test [14], 5.07%; in test [15], -3.14%; in test [16], -1.1%; in test [17], 0.16%; in [18], -0.07%. Further, the inhibition in test [19] was 0.48%; in test [20], -4.03%.

Take `O=C(Nc1n[nH]c2nc(-c3ccco3)ccc12)C1CC1`: the inhibition in test [1] is 3.74%; in test [2], 1.89%; in test [3] it was 3%; in [4], 0.92%; in [5], 0.86%; in test [6], -0.05%. The inhibition in test [7] amounted to 0.78%; in test [8] it was 0.54%; in test [9], 1.46%; in test [10] it was 0.59%; in test [11], 0.71%; in test [12] it was 2.03%. For the same compound, the inhibition in [13] is 0.33%; in test [14] it was 0.71%; in [15] it was 0.28%; in test [16], -0.55%; in [17] it was 1.28%; in [18] it was -0.2%. Besides, the inhibition is 1.85% in [19] and 1.32% in test [20].

As for `Nc1nccc(-c2c(-c3ccc(F)cc3)ncn2C2CCC(O)CC2)n1` (stereo not given), the inhibition in [1] was 0.73%; in test [2] it was -1.47%; in test [3], -1.96%; in [4], -0.24%; in test [5] it was 2.78%; in test [6] it was -0.92%. Further, the inhibition was -0.98% in [7]; -0.62% in test [8]; 0.59% in test [9]; -0.21% in test [10]; 3.39% in test [11]; -2.26% in test [12]. The inhibition in [13] was -1.85%; in [14], -3.55%; in test [15], 7.09%; in test [16], 0.34%; in [17] it was 1.61%; in test [18], 3.45%. Moreover, the inhibition was 0.93% in [19] and 0.71% in [20].
